# PubChem BioAssay AID1159580 (chemical genetic matrix, 2015)
# The whole screen tested about 5,500 compounds, of which about 2,000 (36%) were called active. Roughly 18% stayed inconclusive and do not appear here. The list shows a part of the results. A number with no mark means an inactive call. Rule as the data show it: active = normalized growth mostly below about 0.91 (no sharp cut-off); inconclusive = no clear call, values can overlap the other calls; inactive = mostly above about 0.92.
# Test: chemical genetic growth profiling, strain panel (AID 1159580);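 also: tested at 20 µM; growth read once vehicle control cultures reached saturation at 30 °C; 1 = growth at the plate median or of vehicle wells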
# Conditions: growth OD
structure (smiles),measurement,setting,value
CCCCCCc1ccc(O)cc1O,normalized growth,"S. cerevisiae deletion strains, locus YJL187C, strain SWE1, stronger effect = lower value",0.952
same,normalized growth,"S. cerevisiae deletion strains, locus YJR043C, strain POL32, stronger effect = lower value",0.876
same,normalized growth,"S. cerevisiae deletion strains, locus YJR066W, strain TOR1, stronger effect = lower value",0.813 (active)
same,normalized growth,"S. cerevisiae deletion strains, locus YKL009W, strain mrt4, stronger effect = lower value",0.868 (active)
same,normalized growth,"S. cerevisiae deletion strains, locus YKL068W, stronger effect = lower value",0.967
same,normalized growth,"S. cerevisiae deletion strains, locus YKL085W, strain MDH1 (second series), stronger effect = lower value",0.954
same,normalized growth,"S. cerevisiae deletion strains, locus YKL085W, strain MDH1, stronger effect = lower value",0.954
same,normalized growth,"S. cerevisiae deletion strains, locus YKL160W, strain elf1, stronger effect = lower value",0.901 (active)
same,normalized growth,"S. cerevisiae deletion strains, locus YKL190W, strain CNB1, stronger effect = lower value",0.944
same,normalized growth,"S. cerevisiae deletion strains, locus YKR001C, strain vps1, stronger effect = lower value",0.325 (active)
same,normalized growth,"S. cerevisiae deletion strains, locus YKR026C, strain gcn3, stronger effect = lower value",0.972
same,normalized growth,"S. cerevisiae deletion strains, locus YKR091W, strain srl3, stronger effect = lower value",0.973
same,normalized growth,"S. cerevisiae deletion strains, locus YLL001W, strain dnm1, stronger effect = lower value",0.935
same,normalized growth,"S. cerevisiae deletion strains, locus YLL026W, stronger effect = lower value",0.915 (active)
same,normalized growth,"S. cerevisiae deletion strains, locus YLL041C, strain sdh2, stronger effect = lower value",0.973
same,normalized growth,"S. cerevisiae deletion strains, locus YLR027C, strain aat2, stronger effect = lower value",0.855 (active)
same,normalized growth,"S. cerevisiae deletion strains, locus YLR039C, strain RIC1, stronger effect = lower value",0.291 (active)
same,normalized growth,"S. cerevisiae deletion strains, locus YLR058C, strain SHM2, stronger effect = lower value",0.915
same,normalized growth,"S. cerevisiae deletion strains, locus YLR102C, strain apc9, stronger effect = lower value",0.955
same,normalized growth,"S. cerevisiae deletion strains, locus YLR113W, strain HOG1, stronger effect = lower value",0.744 (active)
same,normalized growth,"S. cerevisiae deletion strains, locus YLR221C, strain rsa3, stronger effect = lower value",0.824 (active)
same,normalized growth,"S. cerevisiae deletion strains, locus YLR258W, strain gsy2, stronger effect = lower value",0.891 (active)
same,normalized growth,"S. cerevisiae deletion strains, locus YLR262C, strain YPT6 (second series), stronger effect = lower value",0.582 (active)
same,normalized growth,"S. cerevisiae deletion strains, locus YLR262C, strain YPT6, stronger effect = lower value",0.449 (active)
same,normalized growth,"S. cerevisiae deletion strains, locus YLR268W, strain sec22, stronger effect = lower value",0.913
same,normalized growth,"S. cerevisiae deletion strains, locus YLR320W, strain mms22, stronger effect = lower value",0.74 (active)
same,normalized growth,"S. cerevisiae deletion strains, locus YLR330W, strain CHS5, stronger effect = lower value",0.872 (active)
same,normalized growth,"S. cerevisiae deletion strains, locus YLR342W, strain FKS1 (second series), stronger effect = lower value",0.87
same,normalized growth,"S. cerevisiae deletion strains, locus YLR342W, strain FKS1, stronger effect = lower value",0.973
same,normalized growth,"S. cerevisiae deletion strains, locus YLR357W, strain rsc2, stronger effect = lower value",1.07
same,normalized growth,"S. cerevisiae deletion strains, locus YLR370C, strain arc18, stronger effect = lower value",0.925
same,normalized growth,"S. cerevisiae deletion strains, locus YLR371W, strain rom2, stronger effect = lower value",0.622 (active)
same,normalized growth,"S. cerevisiae deletion strains, locus YLR384C, strain iki3, stronger effect = lower value",0.997
same,normalized growth,"S. cerevisiae deletion strains, locus YLR418C, strain cdc73, stronger effect = lower value",0.767 (active)
same,normalized growth,"S. cerevisiae deletion strains, locus YML016C, strain PPZ1, stronger effect = lower value",0.947
same,normalized growth,"S. cerevisiae deletion strains, locus YML032C, strain rad52, stronger effect = lower value",0.784 (active)
same,normalized growth,"S. cerevisiae deletion strains, locus YML120C, strain ndi1, stronger effect = lower value",0.836 (active)
same,normalized growth,"S. cerevisiae deletion strains, locus YML124C, strain tub3, stronger effect = lower value",0.934
same,normalized growth,"S. cerevisiae deletion strains, locus YMR058W, strain fet3, stronger effect = lower value",0.881 (active)
same,normalized growth,"S. cerevisiae deletion strains, locus YMR078C, strain ctf18, stronger effect = lower value",0.912 (active)
same,normalized growth,"S. cerevisiae deletion strains, locus YMR125W, strain sto1, stronger effect = lower value",1.04
same,normalized growth,"S. cerevisiae deletion strains, locus YMR129W, stronger effect = lower value",0.976
same,normalized growth,"S. cerevisiae deletion strains, locus YMR205C, strain PFK2, stronger effect = lower value",0.749 (active)
same,normalized growth,"S. cerevisiae deletion strains, locus YMR223W, strain ubp8, stronger effect = lower value",0.801 (active)
same,normalized growth,"S. cerevisiae deletion strains, locus YMR231W, strain pep5, stronger effect = lower value",0.999
same,normalized growth,"S. cerevisiae deletion strains, locus YMR307W, strain GAS1, stronger effect = lower value",0.563 (active)
same,normalized growth,"S. cerevisiae deletion strains, locus YNL067W, strain RPL9B, stronger effect = lower value",0.779 (active)
same,normalized growth,"S. cerevisiae deletion strains, locus YNL071W, strain lat1, stronger effect = lower value",0.64 (active)
same,normalized growth,"S. cerevisiae deletion strains, locus YNL183C, strain NPR1, stronger effect = lower value",0.813 (active)
same,normalized growth,"S. cerevisiae deletion strains, locus YNL209W, strain ssb2, stronger effect = lower value",0.972
same,normalized growth,"S. cerevisiae deletion strains, locus YNL233W, strain BNI4, stronger effect = lower value",0.858 (active)
same,normalized growth,"S. cerevisiae deletion strains, locus YNL248C, strain rpa49, stronger effect = lower value",0.84 (active)
same,normalized growth,"S. cerevisiae deletion strains, locus YNL250W, strain rad50, stronger effect = lower value",0.986
same,normalized growth,"S. cerevisiae deletion strains, locus YNL271C, strain bni1, stronger effect = lower value",0.952
same,normalized growth,"S. cerevisiae deletion strains, locus YNL298W, strain CLA4, stronger effect = lower value",0.831 (active)
same,normalized growth,"S. cerevisiae deletion strains, locus YNL307C, strain MCK1, stronger effect = lower value",0.322 (active)
same,normalized growth,"S. cerevisiae deletion strains, locus YNL322C, strain KRE1 (second series), stronger effect = lower value",0.927
same,normalized growth,"S. cerevisiae deletion strains, locus YNR049C, strain mso1, stronger effect = lower value",0.978
same,normalized growth,"S. cerevisiae deletion strains, locus YNR052C, strain pop2, stronger effect = lower value",0.77 (active)
same,normalized growth,"S. cerevisiae deletion strains, locus YOL012C, strain htz1",1.21
same,normalized growth,"S. cerevisiae deletion strains, locus YOL147C, strain pex11, stronger effect = lower value",0.803 (active)
same,normalized growth,"S. cerevisiae deletion strains, locus YOR001W, strain rrp6, stronger effect = lower value",0.876 (active)
same,normalized growth,"S. cerevisiae deletion strains, locus YOR061W, strain CKA2, stronger effect = lower value",0.962
same,normalized growth,"S. cerevisiae deletion strains, locus YOR069W, strain VPS5, stronger effect = lower value",0.97
same,normalized growth,"S. cerevisiae deletion strains, locus YOR070C, strain gyp1, stronger effect = lower value",0.95
same,normalized growth,"S. cerevisiae deletion strains, locus YOR080W, strain dia2, stronger effect = lower value",0.969
same,normalized growth,"S. cerevisiae deletion strains, locus YOR083W, strain WHI5, stronger effect = lower value",0.908
same,normalized growth,"S. cerevisiae deletion strains, locus YOR106W, strain vam3, stronger effect = lower value",0.837 (active)
same,normalized growth,"S. cerevisiae deletion strains, locus YOR136W, strain idh2, stronger effect = lower value",0.928
same,normalized growth,"S. cerevisiae deletion strains, locus YOR144C, strain elg1, stronger effect = lower value",0.861 (active)
same,normalized growth,"S. cerevisiae deletion strains, locus YOR184W, strain ser1, stronger effect = lower value",0.685 (active)
same,normalized growth,"S. cerevisiae deletion strains, locus YOR231W, strain MKK1, stronger effect = lower value",0.801 (active)
same,normalized growth,"S. cerevisiae deletion strains, locus YOR265W, strain rbl2, stronger effect = lower value",0.957
same,normalized growth,"S. cerevisiae deletion strains, locus YOR270C, strain vph1, stronger effect = lower value",0.73 (active)
same,normalized growth,"S. cerevisiae deletion strains, locus YOR290C, strain snf2, stronger effect = lower value",0.819 (active)
same,normalized growth,"S. cerevisiae deletion strains, locus YOR316C, strain cot1, stronger effect = lower value",0.956
same,normalized growth,"S. cerevisiae deletion strains, locus YPL051W, strain arl3, stronger effect = lower value",0.705 (active)
same,normalized growth,"S. cerevisiae deletion strains, locus YPL078C, strain atp4, stronger effect = lower value",0.891 (active)
same,normalized growth,"S. cerevisiae deletion strains, locus YPL106C, strain sse1, stronger effect = lower value",1.05
same,normalized growth,"S. cerevisiae deletion strains, locus YPL240C, strain hsp82, stronger effect = lower value",0.924 (active)
same,normalized growth,"S. cerevisiae deletion strains, locus YPL241C, strain CIN2, stronger effect = lower value",0.953
same,normalized growth,"S. cerevisiae deletion strains, locus YPL256C, strain CLN2, stronger effect = lower value",0.782 (active)
same,normalized growth,"S. cerevisiae deletion strains, locus YPR119W, strain clb2, stronger effect = lower value",0.956
same,normalized growth,"S. cerevisiae deletion strains, locus YPR141C, strain kar3, stronger effect = lower value",0.963
same,normalized growth,"S. cerevisiae deletion strains, locus YPR163C, strain tif3, stronger effect = lower value",0.906 (active)
same,normalized growth,"S. cerevisiae deletion strains, locus YPR167C, strain met16, stronger effect = lower value",0.868 (active)
same,normalized growth,"S. cerevisiae deletion strains, strain wtn01, stronger effect = lower value",0.768 (active)
same,normalized growth,"S. cerevisiae strains, strain wild type, stronger effect = lower value",0.926
